“And” between values parts separate entries of the source, which are not always exact repeats. Equal entries are not always repeated. Records with an inconclusive call do not appear. Some compounds were tested as several samples or in several runs, with calls that do not always agree. The source made the active and inactive calls. Unless noted, calls come from the whole dose curve; as a rule, active = well fitted curve in the direction sought with a large enough effect in the repeat runs; inconclusive = weak or mixed curves; inactive = no such curve, though single readings can be large; an effect the other way counts as inactive or inconclusive.

A short description of experiment [1]: qHTS assay to identify small molecule antagonists of the retinoid acid receptor (RAR) signaling pathway - cell viability counter screen (AID 1159551). Note: nearly all actives have a fitted effect of over 35% in size. Note: potency is the fitted concentration of half-maximal effect. In outline: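 ATP-based viability, C3RL4 cells, 6 h at 37 C with 1 uM final retinol co-added after compound; luminescence read 30 min post CellTiter-Glo, RT.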
For experiment [2], the target named is Luciferin 4-monooxygenase (Photinus pyralis) (UniProt P08659). Put plainly: qHTS assay to identify small molecule inhibitors of firefly luciferase (AID 1224835). Note: nearly all actives have a fitted effect of over 25% in size. Note: potency is the fitted concentration of half-maximal effect. In outline:
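Biochemical qHTS: compounds run as interplate titrations against purified firefly enzyme, with D-luciferin and ATP each at its KM concentration. Light output recorded by CCD imaging.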

Experiment [3] is described as follows: qHTS RealTime-Glo MT Cell Viability Assay in HepG2 cells - 24 hour (AID 1224867). Note: nearly all actives have a fitted effect of over 50% in size. Note: potency is the fitted concentration of half-maximal effect. In short, it runs like this: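 Compound treatment began 5 h after plating HepG2 cells (600/well) with NanoLuc luciferase and prosubstrate. Plates stayed at 37 C for 40 h; luminescence was captured at six time points, 0 h through 40 h.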
In general terms: Quantitative high-throughput screening tests each substance at several concentrations.

The nature of experiment [4]: qHTS RealTime-Glo MT Cell Viability Assay in HEK293 cells - 32 hour (AID 1224868). Note: nearly all actives have a fitted effect of over 50% in size. Note: potency is the fitted concentration of half-maximal effect. In short, it runs like this: (§1)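 Quantitative high-throughput screen of the Tox21 10K library in HEK293: cells and RealTime-Glo reagents plated together, compound added at 5 h, luminescence monitored through 40 h at 37 C.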
Experiment [5] can be described thus: A CellTox Green Cytotoxicity Assay to monitor cytotoxicity in HEK293 cells - 24 hour (AID 1224875). Note: nearly all actives have a fitted effect of over 45% in size. Note: potency is the fitted concentration of half-maximal effect. In short, it runs like this:
(§2)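 Dead-cell fluorescence measured kinetically: asymmetric cyanine dye, HEK293, 600 cells/well, 5 h settle, 23 nL cpd/DMSO, 37 C, reads 0–40 h every 8 h.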

Experiment [6] in a line: A CellTox Green Cytotoxicity Assay to monitor cytotoxicity in HepG2 cells - 24 hour (AID 1224878). Note: nearly all actives have a fitted effect of over 45% in size. Note: potency is the fitted concentration of half-maximal effect. In short, it runs like this:
(§3)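 First, HepG2 cells (600/well) mixed with reagent were plated; second, after 5 h at 37 C they received compounds via pintool; third, fluorescence was measured at 0 h through 40 h at 8 h intervals.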

Experiment [7] in a line: A CellTox Green Cytotoxicity Assay to monitor cytotoxicity in HepG2 cells - 40 hour (AID 1224879). Note: nearly all actives have a fitted effect of over 40% in size. Note: potency is the fitted concentration of half-maximal effect. In short, it runs like this: as §3
Experiment [8] can be described thus: A CellTox Green Cytotoxicity Assay to monitor cytotoxicity in HepG2 cells - 32 hour (AID 1224883). Note: nearly all actives have a fitted effect of over 50% in size. Note: potency is the fitted concentration of half-maximal effect. In short, it runs like this: as §3
Experiment [9] can be described thus: A CellTox Green Cytotoxicity Assay to monitor cytotoxicity in HEK293 cells - 8 hour (AID 1224884). Note: nearly all actives have a fitted effect of over 35% in size. Note: potency is the fitted concentration of half-maximal effect. In short, it runs like this: as §2
The nature of experiment [10]: qHTS RealTime-Glo MT Cell Viability Assay in HEK293 cells - 24 hour (AID 1224886). Note: nearly all actives have a fitted effect of over 50% in size. Note: potency is the fitted concentration of half-maximal effect. In short, it runs like this:
as §1

The target of experiment [11] is Thyrotropin-releasing hormone receptor (Homo sapiens) (UniProt P34981). Put plainly: qHTS assay to identify small molecule agonists of the thyrotropin-releasing hormone receptor (TRHR) signaling pathway (AID 1346891; calls by dose curve;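 note: HEK293 cells expressing TRHR with calcium dye readout; series mostly up to about 58 µM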). In outline:
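Cells: TRHR-Hek293, seeded and incubated 18 h. Dye loading: 2 h at 37 °C. Compound added from DMSO stock by pin tool. Read-out: kinetic calcium fluorescence over 3 min.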

Experiment [12] deals with Nuclear receptor subfamily 1 group I member 2 (Homo sapiens) (UniProt O75469). Put plainly: Human pregnane X receptor (PXR) small molecule agonists, qHTS assay (AID 1346982). Note: nearly all actives have a fitted effect of over 35% in size. Note: potency is the fitted concentration of half-maximal effect. In short, it runs like this: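 Reporter HepG2 cells expressing PXR-Luc are cultured in charcoal-stripped FBS (5%), treated with compounds for 24 hr at 37 C, and assayed by ONE-Glo luminescence after 30 min at room temperature.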

Experiment [13] has as its target Cytochrome P450 2C9 (Homo sapiens) (UniProt P11712). Put plainly: Cytochrome P450 Family 2 Subfamily C Member 9 (CYP2C9) small molecule antagonists: luciferase reporter qHTS assay (AID 1671198). Note: nearly all actives have a fitted effect of over 50% in size. Note: potency is the fitted concentration of half-maximal effect. In short, it runs like this:
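P450-Glo proluciferin substrate with CYP2C9 enzyme; 10 min RT preincubation, then NADPH regeneration 1 h at 37C; luciferin detection reagent 20 min RT, luminescence in relative luminescence units.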
A general note: A reporter such as luciferase makes a cellular process visible.

Experiment [14] concerns the target Retinoic acid receptor RXR-alpha (Homo sapiens) (UniProt P19793). Put plainly: qHTS assay to identify small molecule agonists of the RXR signaling pathway (AID 1159527; calls by dose curve; note: nearly all actives have a fitted effect of over 35% in size). In outline:
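Cells plated at 2,000/well, rested 5 hr at 37 C, pin-dosed with DMSO compound solutions, incubated 16 hr, then loaded with B/G FRET substrate for 2 hr at RT before dual-emission fluorescence reading.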

Experiment [15] can be described thus: qHTS assay to identify small molecule antagonists of the estrogen related receptor (ERR) signaling pathway from Tox21 library - cell viability counter screen (AID 1224834). Note: nearly all actives have a fitted effect of over 30% in size. Note: potency is the fitted concentration of half-maximal effect. In short, it runs like this:
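Compounds in DMSO were pinned onto ERR cells that had been incubated for 6 h, and the plates were held at 37 C for 17.5 h. CellTiter-Fluor reagent was then added and fluorescence was measured after 30 min.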

A short description of experiment [16]: qHTS assay to identify small molecule agonists of the constitutive androstane receptor (CAR) signaling pathway - cell viability counter screen (AID 1224836). Note: nearly all actives have a fitted effect of over 45% in size. Note: potency is the fitted concentration of half-maximal effect. In outline:
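Cells were seeded and incubated 4 hrs. Compounds were added across 15 concentrations together with PK11195 at 0.75 uM final. Plates were incubated 23 hrs at 37 C. CellTiter-Fluor was added and fluorescence measured.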

Experiment [17] can be described thus: qHTS assay to identify small molecule antagonists of the constitutive androstane receptor (CAR) signaling pathway - cell viability counter screen (AID 1224837). Note: nearly all actives have a fitted effect of over 45% in size. Note: potency is the fitted concentration of half-maximal effect. In short, it runs like this: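 Cells are seeded, rested 4 hr at 37 C/5% CO2, dosed with compound (15-point series) and 50 nM CITCO, incubated a further 23 hr, and then CellTiter-Fluor reagent is added before fluorescence is read. The line is HepG2 with stable hCAR and CYP2B6-2.2kb.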

Experiment [18] is described as follows: qHTS assay to identify small molecule antagonists of the sonic hedgehog signaling (Shh) pathway - cell viability counter screen (AID 1259367). Note: nearly all actives have a fitted effect of over 55% in size. Note: potency is the fitted concentration of half-maximal effect. In outline: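 Fluorescence read-out (CellTiter-Fluor, 1 hr at 37C) taken after 23 hr compound treatment of 3T3 Gli1-Luc cells stimulated with conditioned medium. Cells were seeded at 2,000 per well and pre-incubated 4 hr.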

Experiment [19] is described as follows: Caspase-3/7 induction in HepG2 cells by small molecules, qHTS cell viability counter screen (AID 1346981). Note: nearly all actives have a fitted effect of over 30% in size. Note: potency is the fitted concentration of half-maximal effect. In outline:
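In this quantitative HTS counter screen, compounds delivered in DMSO were left on unmodified HepG2 cells for 16 hr at 37 C. Viability was then determined fluorometrically with CellTiter-Fluor, in parallel with caspase-3/7 induction in the same wells.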

Experiment [20] is described as follows: qHTS assay to identify small molecule antagonists of the retinoic acid receptor (RAR) signaling pathway (AID 1159552; note: nearly all actives have a fitted effect of over 50% in size). In short, it runs like this: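 Retinol at 1 uM final stimulated RARE-luciferase expression in C3RL4 cells exposed to test compounds for 6 hr at 37 C. Reduced luminescence, read 30 min after detection reagent, indicated pathway antagonism.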

Sequence of Luciferin 4-monooxygenase (Photinus pyralis) (P08659 whole entry, looked up): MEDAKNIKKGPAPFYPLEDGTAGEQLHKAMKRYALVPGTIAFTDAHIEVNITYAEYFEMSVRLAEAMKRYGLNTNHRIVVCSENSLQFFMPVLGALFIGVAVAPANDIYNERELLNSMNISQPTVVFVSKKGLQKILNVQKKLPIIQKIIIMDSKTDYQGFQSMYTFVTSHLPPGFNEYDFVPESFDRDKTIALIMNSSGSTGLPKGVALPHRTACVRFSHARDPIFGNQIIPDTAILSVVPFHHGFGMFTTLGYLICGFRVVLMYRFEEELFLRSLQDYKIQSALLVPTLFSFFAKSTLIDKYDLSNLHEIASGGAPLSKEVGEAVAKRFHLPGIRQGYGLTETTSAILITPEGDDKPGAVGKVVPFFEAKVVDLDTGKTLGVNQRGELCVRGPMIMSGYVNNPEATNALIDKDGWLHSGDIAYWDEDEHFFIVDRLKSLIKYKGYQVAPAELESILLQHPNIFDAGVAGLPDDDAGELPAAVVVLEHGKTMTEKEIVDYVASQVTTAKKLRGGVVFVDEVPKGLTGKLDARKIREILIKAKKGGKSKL
Sequence of Cytochrome P450 2C9 (Homo sapiens) (P11712 whole entry, looked up): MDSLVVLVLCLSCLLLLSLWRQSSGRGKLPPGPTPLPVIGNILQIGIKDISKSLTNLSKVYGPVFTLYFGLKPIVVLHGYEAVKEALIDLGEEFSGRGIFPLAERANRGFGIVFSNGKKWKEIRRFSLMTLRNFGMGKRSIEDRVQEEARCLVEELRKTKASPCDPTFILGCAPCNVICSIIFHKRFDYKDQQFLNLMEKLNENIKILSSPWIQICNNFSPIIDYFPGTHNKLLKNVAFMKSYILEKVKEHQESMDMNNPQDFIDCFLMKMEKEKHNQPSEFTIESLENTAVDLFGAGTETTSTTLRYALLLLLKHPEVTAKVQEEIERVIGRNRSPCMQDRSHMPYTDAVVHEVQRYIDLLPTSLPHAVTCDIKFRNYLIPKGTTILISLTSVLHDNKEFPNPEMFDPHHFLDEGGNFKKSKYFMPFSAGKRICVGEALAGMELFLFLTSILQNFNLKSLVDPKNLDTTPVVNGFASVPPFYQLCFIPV
Sequence of Retinoic acid receptor RXR-alpha (Homo sapiens) (P19793 whole entry, looked up): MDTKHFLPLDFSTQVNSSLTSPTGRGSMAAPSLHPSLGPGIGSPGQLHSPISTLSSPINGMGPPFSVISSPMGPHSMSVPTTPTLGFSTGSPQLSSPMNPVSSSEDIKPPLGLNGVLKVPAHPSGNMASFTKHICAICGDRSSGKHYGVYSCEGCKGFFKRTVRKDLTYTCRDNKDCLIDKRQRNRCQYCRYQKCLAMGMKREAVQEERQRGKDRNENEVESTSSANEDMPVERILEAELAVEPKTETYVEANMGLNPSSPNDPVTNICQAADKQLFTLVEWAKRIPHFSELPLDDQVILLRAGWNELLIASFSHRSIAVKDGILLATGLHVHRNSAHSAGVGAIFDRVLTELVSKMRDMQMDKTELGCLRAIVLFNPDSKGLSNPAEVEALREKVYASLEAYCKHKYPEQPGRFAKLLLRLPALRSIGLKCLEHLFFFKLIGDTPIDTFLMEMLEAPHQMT
Sequence of Nuclear receptor subfamily 1 group I member 2 (Homo sapiens) (O75469 whole entry, looked up): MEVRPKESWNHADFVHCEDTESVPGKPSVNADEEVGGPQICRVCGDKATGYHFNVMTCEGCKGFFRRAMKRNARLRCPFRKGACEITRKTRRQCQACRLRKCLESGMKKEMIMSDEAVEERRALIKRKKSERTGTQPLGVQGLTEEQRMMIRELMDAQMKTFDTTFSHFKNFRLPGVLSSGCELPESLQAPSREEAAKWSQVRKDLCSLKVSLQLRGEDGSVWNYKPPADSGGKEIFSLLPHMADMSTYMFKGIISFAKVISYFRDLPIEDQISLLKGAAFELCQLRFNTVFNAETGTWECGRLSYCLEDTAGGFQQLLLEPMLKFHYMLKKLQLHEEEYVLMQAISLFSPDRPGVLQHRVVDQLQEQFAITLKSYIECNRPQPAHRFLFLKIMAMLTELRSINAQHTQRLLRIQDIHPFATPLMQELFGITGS
Sequence of Thyrotropin-releasing hormone receptor (Homo sapiens) (P34981 whole entry, looked up): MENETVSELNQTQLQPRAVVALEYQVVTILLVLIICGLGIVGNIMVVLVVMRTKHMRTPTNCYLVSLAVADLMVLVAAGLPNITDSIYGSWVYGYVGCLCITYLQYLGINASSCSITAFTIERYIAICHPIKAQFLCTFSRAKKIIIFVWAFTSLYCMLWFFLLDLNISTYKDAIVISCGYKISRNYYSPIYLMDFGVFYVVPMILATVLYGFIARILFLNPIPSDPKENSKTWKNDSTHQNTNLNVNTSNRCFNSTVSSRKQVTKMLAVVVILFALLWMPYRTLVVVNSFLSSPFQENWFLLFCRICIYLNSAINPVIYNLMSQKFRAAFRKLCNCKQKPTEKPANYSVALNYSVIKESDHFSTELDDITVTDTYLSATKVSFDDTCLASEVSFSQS

With `N#Cc1cc([N+](=O)[O-])ccc1N`, the Potency entry in [1], in [2], in [3], in [4], in [5] and in [6] was “inactive” in each case. In addition, the Potency result in experiment [7], in experiment [8], in experiment [9], in experiment [10], in experiment [12] and in experiment [13] was “inactive” each time. For the same compound, the outcome in [11] was inactive.

As for `CCc1cccc(CC)c1N`, the Potency result in experiment [14] is “inactive”.

Regarding `CCOC(=O)C(O)(c1ccc(Cl)cc1)c1ccc(Cl)cc1`, the Potency in experiment [15] is 49.1 µM (active); in [4] it was 22.1 µM (active); in experiment [6], “inactive and 38.9 µM (active)”; in experiment [7], “inactive and 43.6 µM (active)”; in experiment [8] it was “inactive and 43.6 µM (active)”; in [10], 22.1 µM (active) and 34.7 µM (active). For the same compound, the Potency in experiment [12] was 27.6 µM (active) and inactive; in experiment [13], 10.1 µM (active) and 7.96 µM (active). For the same compound, the Potency entry in experiment [2], in experiment [16], in [17], in experiment [3] and in [9] was “inactive” each time. Also, the compound was called inactive in experiment [11].

Consider `O=S(=O)(C(Cl)(Cl)Cl)C(Cl)(Cl)Cl`, for which the Potency in experiment [1] was 61.1 µM (active); in experiment [15], 48.6 µM (active); in experiment [2], 20 µM (active); in experiment [16], 54.5 µM (active); in [17], 30.6 µM (active); in [3], 38.9 µM (active). Moreover, the Potency in [4] is 9.77 µM (active); in experiment [5] it was 21.9 µM (active); in experiment [6], 27.5 µM (active); in [7] it was 19.5 µM (active); in experiment [8], 24.5 µM (active); in experiment [9], 24.5 µM (active). Moreover, the Potency was 11 µM (active) in experiment [10], 54.5 µM (active) in [18], 61.1 µM (active) in [19] and 11.2 µM (active) in experiment [13]. In [12], the Potency result was “inactive”.

Consider `CO/C=C(/C(=O)OC)c1ccccc1Oc1cc(Oc2ccccc2C#N)ncn1`, for which the Potency in [1] was 32.7 µM (active); in [15] it was 20.6 µM (active); in [4] it was 23.3 µM (active); in experiment [18], 58.1 µM (active); in experiment [19] it was 24.5 µM (active); in [12], 686 nM (active). For the same compound, in experiment [13], the Potency was 7.45 µM (active). The Potency entry in [2], in [6], in [7], in [8] and in experiment [9] was “inactive” each time. The outcome in experiment [11] was inactive.

For the compound `Cc1cc(C)c(C(=O)P(=O)(c2ccccc2)c2ccccc2)c(C)c1`, the Potency result in experiment [1], in [2], in experiment [5] and in experiment [9] was “inactive” each time. In addition, the Potency in [4] is 49 µM (active); in experiment [10], 38.9 µM (active); in experiment [18] it was 54.5 µM (active); in experiment [12], 9690 nM (active); in experiment [13] it was 15.9 µM (active). The compound was classed as inactive in experiment [11].

Take `Brc1cc(Br)cc(Br)c1`: the Potency entry in experiment [14] is “inactive”.

As to `c1ccncc1`, the Potency result in experiment [14] is “inactive”.

`Nc1cccc([N+](=O)[O-])c1`: in experiment [20], the Potency result was “inactive”.

In the case of `Nc1ccccc1[N+](=O)[O-]`, in experiment [20], the Potency entry is “inactive”.

On to `Cc1ccc(N)c([N+](=O)[O-])c1`, for which the Potency result in experiment [20] was “inactive”.

For the compound `Nc1ccc(Cl)cc1Cl`, in experiment [20], the Potency entry is “inactive”.

For the compound `Cc1cccc(C)c1[N+](=O)[O-]`, in experiment [20], the Potency result was “inactive”.

Consider `O=C(O)C(c1ccc(Cl)cc1)c1ccc(Cl)cc1`, for which the Potency entry in experiment [14] was “inactive”.

With `Nc1cccc(C(F)(F)F)c1`, in experiment [20], the Potency entry was “inactive”.

Take `O=C1OC(=O)c2c(Cl)c(Cl)c(Cl)c(Cl)c21`: the Potency result in experiment [14] is “inactive”.

For the compound `C1=CC2C3C=CC(C3)C2C1` (stereo not drawn), in experiment [20], the Potency entry was “inactive”.

Regarding `Brc1ccc(Br)c(Br)c1`, the Potency result in experiment [20] is “inactive”.

On to `Oc1c(Cl)ccc(Cl)c1Cl`, for which, in experiment [20], the Potency entry was “inactive”.

In the case of `c1cc(OCC2CO2)cc(OCC2CO2)c1` (stereo not drawn), the Potency entry in experiment [20] is “inactive”.

Regarding `ClC1=C(Cl)C(Cl)(Cl)C(Cl)=C1Cl`, the Potency entry in experiment [14] is “inactive”.

Turning to `Brc1ccc(-c2ccccc2)cc1`, the Potency entry in [20] was “inactive”.

Regarding `CCCCC(CC)COC(=O)CCCCC(=O)OCC(CC)CCCC` (stereo not drawn), in [14], the Potency entry is “inactive”.

On to `CC(CCl)OP(=O)(OC(C)CCl)OC(C)CCl` (stereo not drawn), for which, in experiment [20], the Potency entry is “inactive”.

As for `CC(CCl)OC(C)CCl` (stereo not drawn), the Potency entry in experiment [14] was “inactive”.

As for `Cc1c(N)cccc1[N+](=O)[O-]`, in experiment [14], the Potency entry is “inactive”.

On to `OCC(CBr)(CBr)CBr`, for which the Potency entry in experiment [20] is “inactive”.

With `Clc1ccccc1-c1ccccc1Cl`, the Potency entry in experiment [15], in experiment [2], in experiment [16], in [17], in experiment [3] and in experiment [18] was “inactive” in each case. In addition, the Potency entry in experiment [19] is “inactive”. The Potency in experiment [5] is 35.2 µM (active). In [11], the result was inactive.

The record behind these values is PubChem BioAssay (Tox21).
